Screening data from PubChem.
ALOX12 inhib = qHTS Assay for Inhibitors of 12-hLO (12-human lipoxygenase); Polyunsaturated fatty acid lipoxygenase ALOX12 (Homo sapiens), P18054; purified 12-hLO, xylenol orange hydroperoxide absorbance; Potency, µM (series often up to 57.1 µM), without a hit: at the top dose activity change, negative = inhibition, actives largely listed as inhibitors; actives 0.12% (n = 150,000); AID 1452, 2008; note: potency is the fitted concentration of half-maximal effect; nearly all actives have a fitted effect of over 55% in size
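Purified human 12hLO (150 nM final) was preincubated with compounds for 15 min at room temperature in 25 mM Hepes pH 7.0, 0.01% Triton X-100, then reacted with 40 uM arachidonic acid for 30 min. Hydroperoxide was detected with ferrous iron/xylenol orange.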
HPGD inh = qHTS Assay for Inhibitors of HPGD (15-Hydroxyprostaglandin Dehydrogenase). purified HPGD, NADH fluorescence kinetic, PGE2 substrate. Potency, µM, without a hit: top-dose activity change, negative = inhibition, most hits filed as inhibitors. actives 4.3% (n = 150,000); active = well fitted inhibition curve with a large enough effect, not every such curve was filed as active; inconclusive = small, poorly fitted or top-dose-only effect, or another doubt; inactive = no such curve, though single readings can be large or run the other way; note: potency is the fitted concentration of half-maximal effect
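20 nM HPGD preincubated 15 min at room temperature with compound in 50 mM Tris-HCl pH 8, 0.01% Tween 20. Started with 1 mM NAD+ and 30 uM prostaglandin E2; NADH fluorescence (360/450 nm) read 5 times over 30-s intervals, last minus first.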
NPSR antag = qHTS Assay for Antagonists of the Neuropeptide S Receptor: cAMP Signal Transduction. CHO-NPSR cells, cAMP TR-FRET, antagonist mode. AID 1461, 2008. Q6W5P4. Potency, µM (series often up to 38.3 µM), for the others: at the highest dose activity change, negative = inhibition, usual class: inhibitors. actives 1% (n = 220,000); note: potency is the fitted concentration of half-maximal effect; nearly all actives have a fitted effect of over 50% in size
Target sequence (Q6W5P4 whole entry, looked up): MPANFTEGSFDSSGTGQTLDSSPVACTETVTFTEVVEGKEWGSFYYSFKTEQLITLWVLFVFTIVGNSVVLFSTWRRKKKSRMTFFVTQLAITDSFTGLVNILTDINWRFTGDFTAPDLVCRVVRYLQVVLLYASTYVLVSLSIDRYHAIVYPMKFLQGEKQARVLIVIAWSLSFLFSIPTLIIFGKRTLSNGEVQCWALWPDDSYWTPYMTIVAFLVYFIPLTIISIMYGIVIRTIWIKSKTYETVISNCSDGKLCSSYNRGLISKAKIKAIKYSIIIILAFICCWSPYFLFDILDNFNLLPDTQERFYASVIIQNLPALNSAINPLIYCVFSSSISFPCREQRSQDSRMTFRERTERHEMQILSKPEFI
ALDH1A1 inh = qHTS Assay for Inhibitors of Aldehyde Dehydrogenase 1 (ALDH1A1); Aldehyde dehydrogenase 1A1 (Homo sapiens), P00352; Purified ALDH1A1, NADH fluorescence, propionaldehyde substrate; Potency, µM (series often up to 75.3 µM), without a hit: top-dose activity, negative = inhibition, most hits filed as inhibitors; actives 7.3% (n = 220,000); AID 1030, 2008; active = well fitted inhibition curve with a large enough effect, not every such curve was filed as active; inconclusive = small, poorly fitted or top-dose-only effect, or another doubt; inactive = no such curve, though single readings can be large or run the other way;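 note: potency is the fitted concentration of half-maximal effect; plate controls were no enzyme wells and a reference inhibitor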
IMPase Li cell = qHTS Assay for Identifying the Cell-Membrane Permeable IMPase Inhibitors: Potentiation with Lithium | Potency, µM (series often up to 59.4 µM), for the others: at the highest dose activity, negative = IMPase inhibition, actives largely listed as inhibitors | actives 0.35% (n = 210,000) | CHO-M1 cells, IP1 TR-FRET (IP-One), carbachol + lithium;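 note: IP1 builds up when IMPase is blocked and the TR-FRET signal falls; potency is the fitted concentration of half-maximal effect; plate controls were basal vehicle for no effect and high inhibitor control for full effect; nearly all actives have a fitted effect of over 50% in size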
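Steps: plate 2000 CHO-M1 cells per well and culture 16–30 h; add compound and lithium; incubate 30 min, 37C; add d2-IP1 tracer and Eu cryptate anti-IP1 antibody in lysis buffer; read after 10 min at room temperature.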
IMPase cell inh = qHTS Assay for Identifying the Cell-Membrane Permeable IMPase Inhibitors | 120,000 tested, under 10 active | AID 901, 2007 | inhibition (IP1 accumulation), % at 46.1 µM | CHO-M1 cells, IP1 accumulation, HTRF TR-FRET ratio | Inositol monophosphatase 1 (Rattus norvegicus), P97697; active = well fitted curve in the direction sought with a large enough effect in the signal ratio, not every such curve was filed as active; inconclusive = small, poorly fitted or top-dose-only effect, or a change in a side signal; inactive = no such curve, though single readings can be large or run the other way; the % refers to the signal ratio;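 note: cells stimulated with carbachol in lithium chloride buffer; plate controls were DMSO basal wells for no effect and reference inhibitor wells for full effect; higher means more IMPase inhibition seen as more IP1 and lower FRET ratio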
Target sequence (P97697 whole entry, looked up): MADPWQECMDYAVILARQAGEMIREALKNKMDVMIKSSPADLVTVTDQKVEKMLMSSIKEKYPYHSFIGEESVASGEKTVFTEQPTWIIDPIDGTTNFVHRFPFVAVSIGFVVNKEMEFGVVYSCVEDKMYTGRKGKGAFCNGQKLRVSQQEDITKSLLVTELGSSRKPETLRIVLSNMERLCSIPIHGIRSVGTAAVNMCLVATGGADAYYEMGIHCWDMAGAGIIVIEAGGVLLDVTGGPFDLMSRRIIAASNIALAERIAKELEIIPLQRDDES
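In this qHTS, compounds (final up to 46 uM) act on CHO-M1 cells that are then activated through the M1 receptor with carbachol, in pH 7.4 buffer containing 50 mM LiCl, for 30 min. IP1 accumulation is quantified by the IP-One immunoassay.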
The depositor's hits bear a star; ? = inconclusive; · = no result shown; [ ] = remark or other dose. An excerpt weighted towards active compounds, which were near 8.9% of everything screened. Unless noted, calls come from the whole dose curve; as a rule, active = well fitted curve in the direction sought with a large enough effect; inconclusive = small, poorly fitted or top-dose-only effect, or another doubt; inactive = no such curve, though single readings can be large; an effect the other way counts as inactive or inconclusive. Unless noted, % is set by controls: 0 for no effect and ±100 for the full control effect.

SMILES	ALOX12 inhib	HPGD inh	NPSR antag	ALDH1A1 inh	IMPase Li cell	IMPase cell inh
CCCCn1nnc(NC(=S)NC(=O)c2cccs2)n1	-15%	·	-2%[46.1 µM]	20µM*	·	10
O=C(O)CNC(=S)N(Cc1ccccc1Cl)C1CCCC1	·	·	10%	5%	-2%	·
Cc1cc(C(=O)Nc2ccc(N3CCCC3)c(Cl)c2)ccc1[N+](=O)[O-]	-1%	-11%	-10%	20µM*	5%	·
CCOC(=O)CSc1nnc(-c2ccco2)n1-c1ccccc1	1%	32µM*	4%[46.1 µM]	1.6µM*	8%[38.3 µM]	-3
Cc1cccc(NC(=S)NCCC(C)C)c1	5%	28µM*	-17%	-5%	-4%	·
COc1ccc(NC(=O)CN2CCN(c3ccccc3Cl)CC2)cc1	9%	-5%	4%[46.1 µM]	?	6%	2
CCOCC(=O)Nc1cc(C(=O)OC)cc(C(=O)OC)c1	2%	-20%	10%	-1%	-1%	·
N#Cc1c(-c2ccccc2)cc(C2CC2)nc1SCC(=O)c1cccs1	5%	-13%	?	6%	-4%[38.3 µM]	8
CC1=NN(C(N)=S)C(=O)C1N=Nc1ccccc1C (centres undefined)	-5%	-26%	0%[46.1 µM]	5µM*	13%	?
CC(C)C[C@H](N)c1nnc(S(=O)(=O)Cc2cccc(F)c2)o1	1%	-27%	-29%[46.1 µM]	13µM*	39%[38.3 µM]	-9
C=CCc1ccc(OCCCN2CCCC(C)C2)c(OC)c1 (centres undefined)	-5%	-11%	1%[46.1 µM]	16µM*	56%[38.3 µM]	8
Cc1ccc(-c2nn(CC(=O)NCc3ccco3)c(=O)c3ccccc23)cc1	0%	-16%	-15%[46.1 µM]	9%	11%[38.3 µM]	4
O=C(/C=C/c1ccco1)N1CCN(c2ccccc2)CC1	-1%	0%	-3%	?	5%	·
Cc1ccccc1CS(=O)(=O)c1nnc([C@H](CC(C)C)NC(=O)OC(C)(C)C)o1	-9%	13µM*	10µM*	0%	15%[38.3 µM]	12
NC(=O)N/N=C/c1sc(=O)n(-c2ccccc2)c1Cl	·	·	4%	·	·	·
CC(/C=N/n1c(-c2cc(C)[nH]n2)n[nH]c1=S)=C\c1ccccc1	-8%	10µM*	-3%	-14%	3%	·
O=C(O)c1ccc([N+](=O)[O-])c(P(=O)(O)O)c1	1%[11.4 µM]	-5%	·	0%[13.5 µM]	-14%	·
CCOC(=O)c1sc2c(c1C)c(=O)c(C(=O)OCC)cn2CC	-8%	-26%	-12%[46.1 µM]	?	-5%[38.3 µM]	4
COCCn1c(C)cc(C2=NNC(=Nc3ccc(Cl)cc3Cl)SC2)c1C	-13%	-11%	-6%[46.1 µM]	25µM*	5%[38.3 µM]	1
O=S(=O)(Nc1ccc(S(=O)(=O)Nc2nccs2)cc1)c1ccc2c(c1)OCCO2	2%	-20%	-21%[46.1 µM]	13µM*	14%[38.3 µM]	0
COc1ccc(NS(=O)(=O)c2ccc(NS(=O)(=O)c3ccc(C)cc3)cc2)nn1	-9%	-12%	-10%[46.1 µM]	13µM*	11%[38.3 µM]	3
C/C(=N\NC(=O)CCCNc1cccc(C)c1)c1ccncc1	·	·	7%	6%	-1%	·
Cc1ccc(OCC(=O)N/N=C\c2cn(Cc3ccccc3)c3ccccc23)cc1C	1%	?	-36%	13µM*	-3%	·
Cc1ccc(S(=O)(=O)NC(C)(C)CSc2nnc(Nc3ccccc3)s2)cc1	-11%	-10%	?	20µM*	13%[38.3 µM]	7
CCCN(CC(=O)Nc1ccc(Cl)cc1Cl)C(=O)/C=C/c1ccco1	-8%	-3%	-14%	0.22µM*	8%	4
SMILES	ALOX12 inhib	HPGD inh	NPSR antag	ALDH1A1 inh	IMPase Li cell	IMPase cell inh
Cc1ccccc1OCC(=O)Nc1ccccc1-c1ccccc1	2%	-15%	-20%[46.1 µM]	8.9µM*	-13%[38.3 µM]	2
CC(C)CCn1cnc2c(sc3nc4c(cc32)CSC(C)(C)C4)c1=O	-2%	-10%	-11%	1.8µM*	2%	-8
CC1CCCN(c2ccc(C(=O)OCn3nnc4ccccc4c3=O)cc2[N+](=O)[O-])C1 (centres undefined)	-5%	16µM*	-7%	-2%	4%	-10
O=C1C=C(O)c2ccccc2C1=O	-13%	?	·	16µM*	25%	·
COc1cc([N+](=O)[O-])c2ncsc2c1	0%	-4%	15%	-6%	-10%	·
CNC(=O)[C@@]1(C)C=C[C@@H](Cc2ccccc2)N1C(=O)OC	0%	-4%	11%	9%	3%	·
COc1ccccc1CNC(=O)CCCc1ccccc1	-2%	?	2%	2%	5%	·
Cc1cc(Cl)ccc1OCC(=O)n1cc(C(=O)c2cc(Cl)ccc2O)cn1	·	·	-11%	?	-10%	·
CNc1cc(N2CCCCCC2)ccc1[N+](=O)[O-]	-4%	?	-19%[46.1 µM]	10µM*	28%[38.3 µM]	13
Cc1ccn2cc(C(=O)NCc3ccco3)nc2c1	·	·	8%	?	-11%	·
COc1ccc(C(=O)Nc2cc(C)on2)cc1[N+](=O)[O-]	·	·	8%	0%	-1%	·
CC1(C)NC(=O)N(CCOCCOc2ccc3ccccc3c2Br)C1=O	6%	-25%	4%[46.1 µM]	-8%	-9%[38.3 µM]	2
O=C1[C@H]2[C@H]3C=C[C@@H](C4[C@H]3[C@@H]3C(=O)N(CN5CCSCC5)C(=O)[C@H]43)[C@H]2C(=O)N1CN1CCSCC1 (some centres undefined)	·	-5%	·	-5%[13.5 µM]	-6%	·
CCOc1ccccc1C(=O)N[C@H](C(=O)Nc1cc(S(=O)(=O)N(C)C)ccc1OC)C(C)C	·	·	-14%	10µM*	6%	·
COc1ccc2nc3ccccc3nc2c1NC(=O)c1ccccc1Cl	·	·	39%	-13%	22%	·
Cc1ccc(S(=O)(=O)CC(=O)c2ccc([N+](=O)[O-])cc2)cc1	·	·	-1%	·	·	·
COc1cccc(NC(=O)N2CCCC2)c1	·	·	11%	2%	-9%	·
O=C(NC1CC1)C1CCN(c2ncnc3c2sc2cccc(F)c23)CC1	-3%	16µM*	-11%[46.1 µM]	?	6%[38.3 µM]	-2
COc1cccc(-n2c(CN3CCN(c4ccccc4)CC3)nc3ccc([N+](=O)[O-])cc3c2=O)c1	-4%	-13%	-6%	28µM*	-2%	·
COc1ccc(-c2cc(C(=O)N3CC4(C)CC3CC(C)(C)C4)no2)cc1 (centres undefined)	1%	35µM*	-18%[46.1 µM]	-15%	18%[38.3 µM]	-4
O=C(CSCc1ccc(Cl)cc1)NCCSCc1ccco1	·	·	-1%	11µM*	4%	·
Cc1cccc(-c2nc(CS(=O)CC(=O)N3CCCCC3)c(C)o2)c1 (centres undefined)	4%	-7%	-9%[46.1 µM]	0%	1%[38.3 µM]	0
